# Measured values from PubChem BioAssay.
# Where “and” joins values, the source holds several entries; their conditions need not be identical. Equal entries are not always repeated. Calls of active or inactive are those of the source.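 Rule for the calls, unless noted: active = thallium flux through the channel raised or lowered by more than 3 SD from vehicle-only wells, actives on both sides; inactive = the rest.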
# Legend:
# [1] = test system: Hepatitis C virus NS3 helicase; experiment: blockers of NS3h binding to DNA – biochemical, fluorescence polarization, NIH Clinical Collection, primary screen (AID 743270; call rule not given here); conditions: NS3 helicase binding to Cy5-dT15 DNA, stronger effect = higher value, concentration not given here
# [2] = target: Single-stranded DNA-binding protein (Escherichia coli (strain K12)) (UniProt P0AGE0); experiment: SSB-ssDNA binding inhibitors – biochemical, fluorescence polarization, NIH Clinical Collection, counter-screen for HCV NS3 helicase inhibitor project (AID 743271; in the data active = inhibition above about 28%); conditions: E. coli SSB-DNA binding, stronger effect = higher value, concentration not given here
# [3] = compounds distorting NS3 helicase fluorescence signal – biochemical, NIH Clinical Collection, artefact control for HCV NS3 helicase inhibitor project (AID 743272; call rule not given here;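 note: HCV NS3 helicase with a Cy5 labelled single stranded DNA probe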); conditions: fluorescence interference counterscreen, HCV NS3 helicase assay; stronger effect = lower value
# [4] = Wnt pathway potentiators raising nuclear beta-catenin – imaging, WNT3A-conditioned medium, mouse C2C12, NPC library, primary screen (AID 1117326; in the data active = nuclear beta-catenin stimulation mostly above about 4.2%, no sharp cut-off; inactive = mostly below about 10%); conditions: stronger effect = higher value
# [5] = stimulators of insulin release from INS-1E, primary screen, cell-based, 5 mM glucose, NPC library (AID 1117329;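 active = compound raises insulin release from rat beta cells at 5 mM glucose, no numeric limit stated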); conditions: rat INS-1E insulin secretion, at 10 µM, stronger effect = higher value
# [6] = growth inhibition of GSK3B-pretreated HCT116 cells – cell-based, CellTiter-Glo, 0.2 to 20 µM (AID 1117336;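 active = compounds lowering colon cancer cell viability after pretreatment blocking the GSK3B kinase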); conditions: HCT116 viability after GSK3B inhibitor, at 20 µM, stronger effect = higher value
# [7] = inhibition of endothelial tube formation, primary screen, imaging, VEGF stimulated, CD31 staining, tube area, NPC library (AID 1117340;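 active = compound that reduces growth-factor-driven endothelial tube area in a mixed cell culture, no cutoff stated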); conditions: VEGF-stimulated ADSC/ECFC co-culture, at 10 µM, stronger effect = higher value
# [8] = GLP1 release stimulators, primary, NCI-H716, NPC library (AID 1117341;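 active = compound raises GLP1 secretion from the human gut endocrine cells, with no numeric limit stated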); conditions: NCI-H716 cells, at 10 µM, stronger effect = higher value
# [9] = HCT116 colon cancer cell growth inhibition, primary screen, CellTiter-Glo luminescence, NPC library (AID 1117342;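 active = compounds that lower survival of HCT116 colon cancer cells in the luminescence readout, no numeric limit stated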); conditions: at 20 µM (top of the series)
# [10] = reduced SW480 viability measured with CellTiter-Glo, NPC library, primary (AID 1117343;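 active = compounds that lower viability of the colon cancer cells in the luminescence readout, with no numeric limit stated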); conditions: CellTiter-Glo luminescence; at 20 µM (top of the series)
# [11] = NPC library primary testing for decreased DLD-1 cell viability via CellTiter-Glo (AID 1117346;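 active = compounds that lower survival of DLD-1 colon cancer cells in the luminescence readout, no cutoff given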); conditions: DLD-1 viability, CellTiter-Glo luminescence; at 20 µM (top of the series)
# [12] = target: 6-phosphogluconate dehydrogenase, decarboxylating (Homo sapiens) (UniProt P52209); experiment: inhibition of human phosphogluconate dehydrogenase – biochemical, recombinant enzyme, NADPH absorbance, primary screen (AID 1159550;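 active = at least 20% inhibition of 6-phosphogluconate dehydrogenase activity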); conditions: recombinant 6PGD, NADPH absorbance 341 nm; at 10 µM; stronger effect = higher value
# Chain of 6-phosphogluconate dehydrogenase, decarboxylating (Homo sapiens) (P52209 whole entry, looked up): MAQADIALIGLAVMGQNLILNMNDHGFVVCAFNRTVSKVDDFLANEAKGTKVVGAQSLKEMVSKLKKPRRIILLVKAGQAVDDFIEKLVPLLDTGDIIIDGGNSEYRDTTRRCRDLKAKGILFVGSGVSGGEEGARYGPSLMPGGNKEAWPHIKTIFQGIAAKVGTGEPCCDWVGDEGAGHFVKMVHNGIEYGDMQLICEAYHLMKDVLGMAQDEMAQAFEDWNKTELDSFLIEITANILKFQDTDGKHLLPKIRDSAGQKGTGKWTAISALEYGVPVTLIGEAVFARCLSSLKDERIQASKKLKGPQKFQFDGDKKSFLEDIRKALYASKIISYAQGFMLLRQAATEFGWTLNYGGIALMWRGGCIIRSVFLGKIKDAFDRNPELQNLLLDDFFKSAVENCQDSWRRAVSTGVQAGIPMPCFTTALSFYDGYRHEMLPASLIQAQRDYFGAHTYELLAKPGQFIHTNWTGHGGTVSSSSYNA
# [13] = EMT-state selective cytotoxicity in co-culture – imaging, PC-3E GFP, TEM4-18 mCherry, primary screen (AID 1345086;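 active = compounds killing one labelled cell type while sparing the other, by normalised counts and ratio limits, not self-fluorescent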;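 for all read-outs here: cells exposed to compound for 72 h before imaging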;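 for red/green cell ratio (normalised): normalised mesenchymal count divided by normalised epithelial count so high means epithelial killing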); conditions: PC-3E GFP / TEM4-18 mCherry co-culture, imaging cell counts, at 1 µM; for red/green cell ratio (normalised): actives lie on both sides, counts scaled to control wells, 1 = unselective
# [14] = viability loss with induced miR-34 in A549 – imaging, A549 dox-inducible miR-34, nuclei and caspase counts, primary screen (AID 1347080;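 active = compounds whose cell count with miR-34 switched on is under 0.7 times the count with it off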); conditions: A549 miR-34 inducible, Hoechst nuclei count, 48 h
# [15] = MELAS cybrid and Rieske KO viability enhancers – cell-based, MELAS cybrids, Rieske KO mouse fibroblasts, CellTiter-Glo, primary screen (AID 1508586;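 active = mean z-score across replicates of 1.96 or higher in either the MELAS or the Rieske mutant cell line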;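 note: z relative to plate mean and SD of compound and empty wells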); conditions: low glucose
# [16] = target: NAD(+) hydrolase SARM1 (Homo sapiens) (UniProt Q6SZW1); experiment: blocking NAD cleavage by SARM1 SAM-TIR – cell lysate, NAD-Glo luminescence (AID 1508614;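 active = compound whose remaining NAD level is above about 45 nM, limit read from the data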;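 note: higher remaining NAD means stronger inhibition of SARM1 NADase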); conditions: SAM-TIR HEK293T lysate NADase, at 1 µM, stronger effect = higher value
# Chain of NAD(+) hydrolase SARM1 (Homo sapiens) (Q6SZW1 whole entry, looked up, the tested form may be a part): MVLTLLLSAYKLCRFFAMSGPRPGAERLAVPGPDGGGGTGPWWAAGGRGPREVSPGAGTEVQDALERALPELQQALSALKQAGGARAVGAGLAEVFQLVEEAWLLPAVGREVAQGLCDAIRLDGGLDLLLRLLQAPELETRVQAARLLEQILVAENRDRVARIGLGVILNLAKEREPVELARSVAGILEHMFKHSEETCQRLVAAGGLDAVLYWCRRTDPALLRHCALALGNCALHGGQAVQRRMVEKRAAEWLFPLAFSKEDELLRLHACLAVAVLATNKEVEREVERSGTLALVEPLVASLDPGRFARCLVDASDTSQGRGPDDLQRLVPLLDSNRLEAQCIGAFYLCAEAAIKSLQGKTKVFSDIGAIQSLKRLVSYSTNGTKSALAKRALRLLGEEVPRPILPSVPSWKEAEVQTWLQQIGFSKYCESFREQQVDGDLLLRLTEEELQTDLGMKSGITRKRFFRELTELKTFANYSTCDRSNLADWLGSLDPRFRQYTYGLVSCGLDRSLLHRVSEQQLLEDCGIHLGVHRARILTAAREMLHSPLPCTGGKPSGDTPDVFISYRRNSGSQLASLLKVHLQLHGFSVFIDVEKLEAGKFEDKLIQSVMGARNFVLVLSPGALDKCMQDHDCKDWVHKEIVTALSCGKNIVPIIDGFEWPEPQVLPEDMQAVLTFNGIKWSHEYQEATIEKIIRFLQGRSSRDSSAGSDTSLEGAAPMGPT
# [17] = target: Mitogen-activated protein kinase 7 (Homo sapiens) (UniProt Q13164); experiment: Gal4-ERK5 driven luciferase induction – cell-based, HTS, primary screen (AID 1508626;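 active = luciferase signal above three times the same-plate solvent-only control wells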;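 note: luciferase driven by Gal4-ERK5 fusion binding five Gal4 sites before minimal TATA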); conditions: HeLa Gal4-ERK5 transactivation, 18 h, at 5 µM, stronger effect = higher value
# Chain of Mitogen-activated protein kinase 7 (Homo sapiens) (Q13164 whole entry, looked up, the tested form may be a part): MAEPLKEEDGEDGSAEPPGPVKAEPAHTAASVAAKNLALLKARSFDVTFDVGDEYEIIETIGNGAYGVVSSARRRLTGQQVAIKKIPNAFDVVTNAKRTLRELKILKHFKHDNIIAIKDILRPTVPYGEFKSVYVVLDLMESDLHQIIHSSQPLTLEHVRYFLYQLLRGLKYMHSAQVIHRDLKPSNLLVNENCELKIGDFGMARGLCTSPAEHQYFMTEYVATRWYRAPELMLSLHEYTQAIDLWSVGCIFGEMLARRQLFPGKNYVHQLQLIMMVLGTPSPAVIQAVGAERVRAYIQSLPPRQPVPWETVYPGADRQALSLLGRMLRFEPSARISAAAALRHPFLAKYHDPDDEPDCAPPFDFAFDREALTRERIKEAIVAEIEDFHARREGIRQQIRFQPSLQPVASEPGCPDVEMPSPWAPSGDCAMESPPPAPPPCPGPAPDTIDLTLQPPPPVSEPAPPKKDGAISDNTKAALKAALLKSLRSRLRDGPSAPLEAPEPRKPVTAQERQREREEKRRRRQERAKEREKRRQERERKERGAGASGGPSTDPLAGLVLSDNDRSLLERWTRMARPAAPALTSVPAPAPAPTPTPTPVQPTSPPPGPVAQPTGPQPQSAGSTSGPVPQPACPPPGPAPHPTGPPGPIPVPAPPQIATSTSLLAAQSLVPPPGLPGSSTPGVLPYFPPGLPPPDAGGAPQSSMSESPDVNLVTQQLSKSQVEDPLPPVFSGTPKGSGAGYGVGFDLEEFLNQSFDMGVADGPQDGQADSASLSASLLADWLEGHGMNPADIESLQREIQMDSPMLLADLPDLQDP
# [18] = test system: F380Y; experiment: BK channel mutant inhibitors and activators – cell-based, U2OS BacMam, thallium flux, beta subunits, selectivity assay, profiling panel (AID 1259406); conditions: U2OS BacMam BK variants, at 30 µM;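 note: initial slope of Thallos dye fluorescence rise after thallium is added; log ratio against the mean of 0.3% DMSO vehicle wells on the same plate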
# [19] = test system: F380Y/beta2Delta; experiment: as above; conditions: U2OS BacMam BK variants, at 30 µM
# [20] = target: Calcium-activated potassium channel subunit alpha-1 (Homo sapiens) + Leucine-rich repeat-containing protein 26 (Homo sapiens) (UniProt Q12791+Q2I0M4); experiment: as above; conditions: U2OS BacMam BK variants, F380Y/Slo1WT/gamma1, at 30 µM
# Chain of Calcium-activated potassium channel subunit alpha-1 (Homo sapiens) + Leucine-rich repeat-containing protein 26 (Homo sapiens) (Q2I0M4 whole entry, looked up, one chain of several): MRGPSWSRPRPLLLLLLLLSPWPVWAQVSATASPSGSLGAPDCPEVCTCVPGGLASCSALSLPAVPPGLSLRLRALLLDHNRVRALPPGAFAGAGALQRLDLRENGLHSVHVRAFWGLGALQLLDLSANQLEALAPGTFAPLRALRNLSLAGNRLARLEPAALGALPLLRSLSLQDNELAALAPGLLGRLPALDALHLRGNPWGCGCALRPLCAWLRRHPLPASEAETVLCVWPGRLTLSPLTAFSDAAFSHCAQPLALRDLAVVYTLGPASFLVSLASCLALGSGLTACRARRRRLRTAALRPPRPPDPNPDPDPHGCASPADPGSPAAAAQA
# [21] = measured here: epithelial PC-3E GFP cell survival
# [22] = measured here: mesenchymal TEM4-18 mCherry cell survival
# [23] = stronger effect = lower value, cell number ratio, induced over uninduced
# [24] = measured here: relative caspase fold change +Dox/-Dox
# [25] = measured here: total cells with miR-34 induction, stronger effect = lower value
# [26] = measured here: total cells without miR-34 induction
# [27] = MELAS cybrid survival, CellTiter-Glo 48 h, stronger effect = higher value
# [28] = Rieske KO mouse fibroblast survival, CellTiter-Glo 72 h
smiles,measurement,setting,value
CCCCCCNC(=O)n1cc(F)c(=O)[nH]c1=O,inhibition,[1],0.4% (inactive)
same,inhibition,[2],1.44% (inactive)
same,fluorescence ratio,[3],0.97 (inactive)
same,nuclear beta-catenin stimulation,[4]; at 10 µM,41.7% (active)
same,nuclear beta-catenin stimulation,"[4]; stimulation, at 2 µM",9.5%
same,insulin secretion stimulation,[5],0.3% (inactive)
same,viability decrease,[6],65.6% (active)
same,tube area decrease,[7],68.7% (active)
same,GLP1 secretion stimulation,[8],-0.8% (inactive)
same,inhibition of viability,[9],42% (inactive)
same,viability decrease (inhibition),[10],83.7% (active)
same,viability decrease (inhibition),[11],30.3% (inactive)
same,inhibition,[12],1.06% (inactive)
same,red/green cell ratio (normalised),[13],0.85 (inactive)
same,normalised cell number,[13]; [21],0.88
same,normalised cell number,[13]; [22],0.75
same,fold change,[14]; [23],1.09 (inactive) and 1.08 (inactive)
same,fold change,[14]; [24],1.38 and 0.815
same,cell count,[14]; [25],3390 and 2360
same,cell count,[14]; [26],3110 and 2180
same,z-score,[15]; [27],-0.365 (inactive) and -0.769 (inactive)
same,z-score,[15]; [28],0.677 and -3.1
same,remaining NAD,[16],10 nM (inactive)
same,luciferase signal,[17],32 AU (inactive)
same,log fold change Tl+ flux,[18],-0.0314 (inactive)
same,log fold change Tl+ flux,[19],-0.0543 (inactive)
same,log fold change Tl+ flux,[20],-0.0355 (inactive)
CN(CCOc1ccc(CC2SC(=O)NC2=O)cc1)c1ccccn1 (stereo not given),inhibition,[1],-1.19% (inactive)
same,inhibition,[2],4.52% (inactive) and -0.87% (inactive)
same,fluorescence ratio,[3],1.01 (inactive) and 0.96 (inactive)
same,nuclear beta-catenin stimulation,[4]; at 10 µM,4.7% (inactive)
same,nuclear beta-catenin stimulation,"[4]; stimulation, at 2 µM",0.1%
same,insulin secretion stimulation,[5],-0.5% (inactive)
same,viability decrease,[6],-166% (inactive)
same,tube area decrease,[7],-11.1% (inactive)
same,GLP1 secretion stimulation,[8],-2.5% (inactive)
same,inhibition of viability,[9],-4.27% (inactive)
same,viability decrease (inhibition),[10],17.9% (inactive)
same,viability decrease (inhibition),[11],-28.4% (inactive)
same,inhibition,[12],-0.784% (inactive)
same,red/green cell ratio (normalised),[13],0.92 (inactive)
same,normalised cell number,[13]; [21],1.63
same,normalised cell number,[13]; [22],1.5
same,z-score,[15]; [27],-0.369 (inactive) and -0.527 (inactive)
same,z-score,[15]; [28],0.76 and -1.4
same,remaining NAD,[16],10 nM (inactive)
same,luciferase signal,[17],72 AU (inactive)
same,log fold change Tl+ flux,[18],-0.00159 (inactive) and 0.0548 (inactive)
same,log fold change Tl+ flux,[19],-0.0425 (inactive) and 0.0999 (inactive)
same,log fold change Tl+ flux,[20],-0.00356 (inactive) and 0.0332 (inactive)
COc1cc2nc(N(C)CCCNC(=O)C3CCCO3)nc(N)c2cc1OC (stereo not given),inhibition,[1],-1.98% (inactive)
same,inhibition,[2],-3.95% (inactive)
same,fluorescence ratio,[3],1.02 (inactive)
same,nuclear beta-catenin stimulation,[4]; at 10 µM,1.8% (inactive)
same,nuclear beta-catenin stimulation,"[4]; stimulation, at 2 µM",1.8%
same,insulin secretion stimulation,[5],-0.3% (inactive)
same,viability decrease,[6],-24.4% (inactive)
same,tube area decrease,[7],-4.5% (inactive)
same,GLP1 secretion stimulation,[8],14.6% (inactive)
same,inhibition of viability,[9],21.1% (inactive)
same,viability decrease (inhibition),[10],19.4% (inactive)
same,viability decrease (inhibition),[11],0.1% (inactive)
same,inhibition,[12],0.608% (inactive)
same,red/green cell ratio (normalised),[13],0.93 (inactive)
same,normalised cell number,[13]; [21],1.18
same,normalised cell number,[13]; [22],1.09
same,z-score,[15]; [27],-0.397 (inactive) and -0.012 (inactive)
same,z-score,[15]; [28],0.382 and 0.0438
same,remaining NAD,[16],10 nM (inactive)
same,luciferase signal,[17],28 AU (inactive)
same,log fold change Tl+ flux,[18],0.0271 (inactive)
same,log fold change Tl+ flux,[19],0.0311 (inactive)
same,log fold change Tl+ flux,[20],-0.0369 (inactive)
NCc1ccc(S(N)(=O)=O)cc1,inhibition,[1],-7.73% (inactive)
same,inhibition,[2],1.05% (inactive)
same,fluorescence ratio,[3],1.01 (inactive)
same,nuclear beta-catenin stimulation,[4]; at 10 µM,0.8% (inactive)
same,nuclear beta-catenin stimulation,"[4]; stimulation, at 2 µM",0.2%
same,insulin secretion stimulation,[5],-0.5% (active)
same,viability decrease,[6],1.95% (inactive)
same,tube area decrease,[7],8.4% (inactive)
same,GLP1 secretion stimulation,[8],1.9% (inactive)
same,inhibition of viability,[9],7% (inactive)
same,viability decrease (inhibition),[10],14.1% (inactive)
same,viability decrease (inhibition),[11],13.8% (inactive)
same,inhibition,[12],-1.59% (inactive)
same,red/green cell ratio (normalised),[13],1 (inactive)
same,normalised cell number,[13]; [21],0.74
same,normalised cell number,[13]; [22],0.74
same,fold change,[14]; [23],0.973 (inactive) and 0.954 (inactive) and 0.851 (inactive)
same,fold change,[14]; [24],2.25 and 1.29 and 0.783
same,cell count,[14]; [25],11100 and 8530 and 11400
same,cell count,[14]; [26],11400 and 8940 and 13400
same,z-score,[15]; [27],0.171 (inactive)
same,z-score,[15]; [28],-0.0568
same,remaining NAD,[16],10 nM (inactive)
same,luciferase signal,[17],92 AU (inactive)
same,log fold change Tl+ flux,[18],0.0308 (inactive)
same,log fold change Tl+ flux,[19],-0.0418 (inactive)
same,log fold change Tl+ flux,[20],0.00552 (inactive)
N[C@@H](C(=O)N[C@@H]1C(=O)N2C(C(=O)O)=C(Cl)CS[C@H]12)c1ccccc1,inhibition,[1],-4.59% (inactive)
same,inhibition,[2],1.97% (inactive)
same,fluorescence ratio,[3],0.91 (inactive)
same,nuclear beta-catenin stimulation,[4]; at 10 µM,0.3% (inactive)
same,nuclear beta-catenin stimulation,"[4]; stimulation, at 2 µM",1.1%
same,insulin secretion stimulation,[5],1.9% (inactive)
same,viability decrease,[6],12.5% (inactive)
same,tube area decrease,[7],-21% (inactive)
same,GLP1 secretion stimulation,[8],-1.7% (inactive)
same,inhibition of viability,[9],-1.63% (inactive)
same,viability decrease (inhibition),[10],26.8% (inactive)
same,viability decrease (inhibition),[11],-20.5% (inactive)
same,inhibition,[12],-9.98% (inactive)
same,red/green cell ratio (normalised),[13],1.23 (inactive)
same,normalised cell number,[13]; [21],0.9
same,normalised cell number,[13]; [22],1.1
same,fold change,[14]; [23],0.883 (inactive) and 0.884 (inactive)
same,fold change,[14]; [24],1.88 and 4.52
same,cell count,[14]; [25],8220 and 11700
same,cell count,[14]; [26],9320 and 13200
same,z-score,[15]; [27],0.0553 (inactive)
same,z-score,[15]; [28],-0.142
same,remaining NAD,[16],10 nM (inactive)
same,luciferase signal,[17],32 AU (inactive)
same,log fold change Tl+ flux,[18],-0.0277 (inactive)
same,log fold change Tl+ flux,[19],-0.0661 (inactive)
same,log fold change Tl+ flux,[20],-0.07 (inactive)
COc1ccccc1OCC(O)COC(N)=O (stereo not given),inhibition,[1],-1.36% (inactive)
same,inhibition,[2],-1.24% (inactive)
same,fluorescence ratio,[3],1 (inactive)
same,nuclear beta-catenin stimulation,[4]; at 10 µM,-2.7% (inactive)
same,nuclear beta-catenin stimulation,"[4]; stimulation, at 2 µM",-1.9%
same,insulin secretion stimulation,[5],-1.2% (inactive)
same,viability decrease,[6],-1% (inactive)
same,tube area decrease,[7],8.8% (inactive)
same,GLP1 secretion stimulation,[8],-4% (inactive)
same,inhibition of viability,[9],-3.97% (inactive)
same,viability decrease (inhibition),[10],11.1% (inactive)
same,viability decrease (inhibition),[11],-10.7% (inactive)
same,inhibition,[12],-17.6% (inactive)
same,red/green cell ratio (normalised),[13],0.97 (inactive)
same,normalised cell number,[13]; [21],1.19
same,normalised cell number,[13]; [22],1.16
same,z-score,[15]; [27],-0.379 (inactive) and 0.493 (inactive)
same,z-score,[15]; [28],-0.0724 and 0.212
same,remaining NAD,[16],10 nM (inactive)
same,luciferase signal,[17],56 AU (inactive)
same,log fold change Tl+ flux,[18],0.00752 (inactive)
same,log fold change Tl+ flux,[19],-0.0478 (inactive)
same,log fold change Tl+ flux,[20],0.0335 (inactive)
